The sample as a whole holds a higher share of hits than the screen did.
Tg IFNy HTS – blocks Toxoplasma gondii growth in the presence of IFN-gamma | AID 1259416 | activity change, negative = inhibition, % (test concentration not listed) | actives 3.8% (n = 69,000) | Toxoplasma gondii growth in IFN-gamma-treated host cells; stronger effect = lower value; in the data active means activity change below about -70%, passing the limit was not always enough;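 further: host cells are HeLa cells infected with Toxoplasma gondii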
The depositor's hits bear a star; i = inactive; ! = a repeat was not active.

SMILES	Tg IFNy HTS
Fc1cccc(CC2CN(Cc3cccs3)CCO2)c1 (stereo not given)	-42
CO[C@@H]1CN(C)C(=O)c2cc(NC(=O)C3CCCCC3)ccc2OC[C@H](C)N(Cc2cccnc2)C[C@H]1C	27
Cc1nc(-c2ccc(CNC(=O)c3cc(CC(C)C)nn3C)cc2)no1	-78*
O=C1C(Cc2c[nH]c3ccccc23)N=C2c3ccccc3N=C(SCc3ccccc3Cl)N12 (stereo not given)	6
COc1ccc(CCN(C)C2CCCN(c3ccnc(N)n3)C2)cc1OC (stereo not given)	-2
CSc1nnc(-c2ccc(S(=O)(=O)Oc3cccc(C(F)(F)F)c3)s2)n1C	4
CNC(=O)c1sc2ccccc2c1CC1CCCCN1Cc1c(C)nc2sccn12 (stereo not given)	-41
COc1ccc2c(c1)NC1(CCN(C(=O)Cc3ccc(C)cc3)CC1)c1cccn1-2	12
O=C(Sc1ccc(Cl)cc1)c1cccnc1Oc1ccccc1	-102*
N#Cc1c2c(c(Nc3ccccc3)n3c1nc1ccccc13)CCCC2	-51
O=c1[nH]c(-c2ccccc2)nnc1/C=C/c1ccccc1	-85*
CCc1ccc(-c2nccn2Cc2c(C)nn(CC)c2C)nc1	0
COc1cccc(COC2CN(CCc3ccccc3)C(=O)CN(C(=O)c3csc(C)n3)C2)c1 (stereo not given)	-9
c1ccc(-c2ccccn2)nc1	-5
Cc1nc(-c2ccc(Cl)cc2)sc1CCNC(=O)COc1ccccc1F	17
CCCN1CC(Nc2ncc(C)c(N(C)C)n2)CC1=O (stereo not given)	3
COc1ccc(C2(NC(=O)c3cnc(N4CCOCC4)nc3)CCCC2)cc1	-80*
CCc1ccccc1NC(=O)c1c(O)c2cccnc2n(-c2cccc(F)c2)c1=O	-104*
CCCNC(=O)N(C)C[C@H]1Oc2cc(C#C[C@@H](C)O)ccc2S(=O)(=O)N([C@@H](C)CO)C[C@@H]1C	12
COCCn1cc2c(n1)C(COCc1c(C)noc1C)OCC2 (stereo not given)	7
COc1ccc2c(c1)OCC(Cc1ccc(O)c(OC)c1)C2=O (stereo not given)	2
Cc1cc(C)n(Cc2nc(-c3ccc(NC(=O)c4ccc(F)cc4Cl)cc3)oc2C)n1	66
Cc1csc(CN2C[C@H]3CN(S(C)(=O)=O)CCO[C@@H]3C2)n1	20
CC(C)(NC(=O)c1cccs1)C(=O)N1CCC1c1ccc(F)cc1 (stereo not given)	6
COc1ccc(-c2cc3c(=O)n(Cc4nc(-c5ccc(OC(C)C)cc5)oc4C)ccn3n2)cc1	-54
SMILES	Tg IFNy HTS
c1ccc2c(-c3c[nH]c4ccccc34)c3ccccc3nc2c1	-86*
CN(C)c1nc(Oc2ccc(=O)n(-c3ccccc3)n2)nc(N2CCCC2)n1	-60
Cc1oc(-c2ccccc2)nc1CN1C(=O)C(O)(c2cccc(F)c2)c2ccccc21 (stereo not given)	-105*
CN(C(=O)c1nc(Nc2ccc(Cl)cc2)c2ccccc2n1)c1ccccc1F	40
O=C(c1cc2cccnc2n(Cc2ccccc2F)c1=O)N1CCCc2ccccc21	4
Cc1cccc(N2CCn3c(Cn4cncn4)cnc3C2C)n1 (stereo not given)	1
Cc1noc(C)c1NC(=O)Nc1ccc2c(c1)C(=O)N([C@H](C)CO)C[C@@H](C)[C@@H](CN(C)S(=O)(=O)c1cccs1)OCCCC[C@H](C)O2	-42
CCCc1nc(CN(CC)C(=O)c2ccc3ncsc3c2)no1	4
CSc1ccc(C2c3[nH]c4ccccc4c3CCN2C(=O)Cc2cccs2)cc1 (stereo not given)	-69
Cc1cccc(NC(=O)c2ccnn2-c2ccc3ccccn23)c1	-9
FC(F)(F)c1sc(-c2nnc(-c3ccc(Cl)cc3Cl)o2)cc1-c1ccccc1	42
Cn1c(=O)c(-c2nc(-c3ccc(F)c(Cl)c3)no2)c(O)c2ccccc21	13
C=CCN(Cc1ccccc1)C(=O)C1(C(N)=O)CC1	91
CCn1ccnc1CN(C)c1cc(C2CCCNC2)nc(C)n1 (stereo not given)	3
CN1c2ccc(C3=CCCCC3)cc2[C@@H]2[C@@H](CCN2C(=O)c2ccccc2F)[C@@H]1CO	-76*
COc1ccc(-c2nc(N3CCOCC3)c3ccccc3n2)cc1	-42
CC(C)(C)c1cc(-c2cc(C(F)(F)F)[nH]n2)c2c(c1)C(C)(C)CC2	-87*
CCN(Cc1ccncc1)C(=O)CSCc1ccccc1Cl	65
O=C(Nc1ccc(-c2nc(-c3cccc(Br)c3)co2)cc1)Nc1cccc(F)c1	-19
Cc1ccc(NC(=O)OC2CCCCC2)cc1NC(=O)OC1CCCC1	-105*
CC1CCCCN1CCNC(=O)c1nc(-c2ccc(Cl)cc2)n2c1CCCCC2 (stereo not given)	6
CCc1ccc(Nc2nc(C(=O)NCc3ccccc3)nc3ccccc23)cc1	-28
COC(=O)c1ccccc1NC(=O)COc1nc(C)nc2ccccc12	6
COc1ccc2c(c1)NC1(CCN(C(=O)Nc3ccc(Cl)cc3)CC1)c1cccn1-2	i
Cc1ccccc1NC(=O)C12CCC(C)(c3nc4ccccc4nc31)C2(C)C (stereo not given)	-68
SMILES	Tg IFNy HTS
CS(=O)(=O)N1CCC2(CC1)CC(NCc1cccs1)c1ccccc12 (stereo not given)	-94*
CN(C)CC1(O)CCCN(C(=O)CCOc2ccccc2)C1 (stereo not given)	5
Cn1c(C#N)ccc1-c1ccc2c(c1)C(C)(C)OC(=S)N2	-83*
CC(C)=CCc1c(O)cc2oc(C)cc(=O)c2c1O	2
Cc1cnc(N2CCc3onc(C(=O)NCCN(C)C)c3C2)nc1	-3
Cc1nc(C)c(CC(=O)Nc2ccccc2CN2CCCCCC2)s1	44
Cc1nc2[nH]nc(C)n2c(=O)c1CC(=O)Nc1ncc(Cc2ccccc2F)s1	12
CCN1CCCC1CNC(=O)C1=C(C)C(=O)OC12CCN(S(=O)(=O)c1cccs1)CC2 (stereo not given)	37
CCCn1nc(C)c(-c2cc(C(=O)N3CCC(O)(c4ccc(C)cc4)C3)[nH]n2)c1C (stereo not given)	-3
O=C(NCc1sccc1COc1ccc(Cl)cc1)Nc1cccc(C(F)(F)F)c1	-55
CC(CNC(=O)c1cc(C2CCCCC2)no1)n1cncn1 (stereo not given)	21
